SKKanGAS inh: S. pyogenes SKKanGAS growth inhibitors in kanamycin, primary screen, streptokinase expression inhibitor project, SKKanGAS strain, BacTiter-Glo luminescence | 6 h | inhibition, % at 7.5 µM | 300,000 tested, 1.3% active;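 active = mean replicate score, as percent of positive control median, at least 50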;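 also: strain carries kanamycin resistance gene driven by streptokinase promoter and grows in 40 µg/ml kanamycin; loss of luminescence reflects streptokinase promoter inhibition or plain growth inhibition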
tim23-1 inh: growth inhibitors of tim23-1 mutant yeast, primary screen, luminescence, uHTS | S. cerevisiae tim23-1 growth, BacTiter-Glo luminescence, 24 h | inhibition, % at 20 µM | 330,000 tested, 1.3% active;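 active = growth inhibition of the mutant yeast at or above 50%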;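 also: temperature-sensitive mutant grown at 25 °C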
tim10-1 inh: growth inhibitors of tim10-1 mutant yeast, primary screen, luminescence, uHTS; S. cerevisiae tim10-1 ts strain growth, BacTiter-Glo, 24 h; inhibition, % at 20 µM; 330,000 tested, 2.2% active; AID 463190, 2010;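 active = inhibition of at least 40%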;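 also: mutant grown at 25 °C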
PfHsp90 set2: growth inhibition of PfHsp90-expressing yeast, primary screen, antimalarial PfHsp90 inhibitor project, S. cerevisiae, BacTiter-Glo luminescence, single point, set 2; BacTiter-Glo ATP, 48 h; yeast lacking PDR1 and PDR3 efflux regulators; inhibition, % at 9.4 µM; 310,000 tested, 0.32% active;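 active = every replicate shows inhibition above about 80%, whatever the replicate mean, limit read from the data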
TIM10 inh: growth inhibitors of isogenic TIM10 control yeast, primary screen, counter-screen for tim10-1 yeast inhibitor project, luminescence, uHTS; S. cerevisiae TIM10 strain growth, BacTiter-Glo luminescence, 24 h; inhibition, % at 10 µM; 330,000 tested, 1.4% active;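 active = inhibition of 40% or more at the single tested concentration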;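 also: wild-type TIM10 isogenic control strain grown at permissive 25 °C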
NALP1 inh: NALP1 inflammasome inhibitors in reconstituted yeast, colorimetric, S. cerevisiae, triplicate retest | inhibition, % at 10 µM | 280,000 tested, 0.61% active | AID 2071, 2009 | S. cerevisiae NALP1/ASC/caspase-1 growth, X-gal OD620, 72 h; in the data active = inhibition mostly above about 24%, no sharp cut-off; inactive = mostly below about 32%
tim10-1 confirm: growth inhibitors of tim10-1 mutant yeast, confirmation, single concentration, luminescence, S. cerevisiae; inhibition, % at 20 µM; AID 463213, 2010; 7,400 tested, 56% active; S. cerevisiae tim10-1 ts strain growth, BacTiter-Glo, 24 h; shares compounds with tim10-1 inh;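 active = inhibition of yeast growth at or above a set limit in either of two repeat tests at 20 µM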;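 also: tim10-1 mutant grown at permissive 25 °C to find synthetic lethal compounds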
TIM10 conf: growth inhibitors of wild-type TIM10 yeast, confirmation, counter-screen for tim10-1 synthetic lethality project, single concentration, luminescence, S. cerevisiae | 4,600 tested, 63% active | inhibition, % at 10 µM | shares compounds with TIM10 inh | S. cerevisiae tim10 strain growth, BacTiter-Glo luminescence, 24 h;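 active = inhibition of yeast growth at or above a set limit in either of two replicates at 10 µM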; also: this counterscreen used the strain with wild-type TIM10
tim23-1 confirm: tim23-1 mutant yeast growth inhibitors, confirmation, luminescence, single concentration; S. cerevisiae tim23-1 growth, BacTiter-Glo luminescence, 24 h; 4,400 tested, 83% active; inhibition, % at 20 µM; shares compounds with tim23-1 inh; AID 463218, 2010;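 active = inhibition above about 39% in either of two replicate wells at 20 µM, limit read from the data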;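 also: temperature-sensitive tim23-1 mutant grown at 25 °C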
Numbers stand for hits; - = inactive; ? = inconclusive; . = not tested or not shown. In the library only some 4.8% were active in any assay of this set; here they are far more common.

SMILES	SKKanGAS inh	tim23-1 inh	tim10-1 inh	PfHsp90 set2	TIM10 inh	NALP1 inh	tim10-1 confirm	TIM10 conf	tim23-1 confirm
O=C(c1cc2c(=O)n3ccccc3nc2s1)N1CCN(Cc2ccccc2)CC1	-	-	-	-	-	-	.	.	.
Cc1ccc(-c2cc(C(=O)Nc3cc(C)ccc3C)[nH]n2)c(O)c1	-	-	-	-	-	-	.	.	.
N/C(=N\OC(=O)CCC1CCCCC1)c1cccc([N+](=O)[O-])c1	-	54	79	-	62	-	79	49	77
Cc1cccc(N2CCN(S(=O)(=O)c3ccc4c(c3)NC(=O)C(C)S4)CC2)c1C (stereo unspecified)	-	55	50	-	-	-	-	.	-
Cc1cccc(C(=O)N/N=C/c2cc(Br)c(Br)o2)c1	-	60	41	-	45	-	-	-	76
CCOC(=O)c1sc(NC(=S)NC(=O)C2CCCC2)cc1C	-	-	-	-	-	-	.	.	.
CC(C)(O)C#Cc1ccc(C(=O)Nc2ccc3c(c2)OCO3)s1	-	-	-	-	-	-	.	.	.
CC1CCN(C(=O)c2ccc([N+](=O)[O-])o2)CC1	-	55.5	41.2	-	-	-	40.2	.	57.7
O=C(Nc1ccc(Nc2ccccc2)cc1)c1ccc(Cl)c([N+](=O)[O-])c1	-	73	46	-	-	-	-	.	57
COc1ccc(-c2nnc(SCC(=O)Oc3ccc(C)cc3)o2)cc1	-	53.3	90.7	105.1	88.8	-	83.7	91.2	58.2
CCOc1ccccc1C(=O)N/N=C/c1coc2ccc(Cl)cc2c1=O	.	68	67	-	71	-	54	-	69
CC1(C(=O)Nc2nnc(SCc3ccccc3)s2)Cc2ccccc2C(=O)O1 (stereo unspecified)	-	52	47	.	-	-	50	.	42
CN(C)CCCN1c2ccc3ccccc3c2Sc2cccc(Cl)c21	.	.	.	-	.	.	.	.	.
O=C(c1ccc(-c2ccc([N+](=O)[O-])cc2)o1)N1CCCCCCC1	.	76.4	59.5	-	63.0	.	55.0	69.2	52.9
CN(C)CC(=O)Nc1nc(-c2ccccc2)cs1	-	-	-	-	-	-	.	.	.
CN(c1ccc(C(=O)NCc2cccs2)cc1)S(=O)(=O)c1ccccc1	-	-	-	-	-	-	.	.	.
FC(F)(F)c1cnc(Oc2cccc3ccccc23)c(Cl)c1	-	-	-	-	-	-	.	.	.
CCC(C(=O)NCc1ccco1)N(C(=O)CNS(=O)(=O)c1ccccc1)c1ccccc1C (stereo unspecified)	-	-	-	-	-	-	.	.	.
CC(=O)Oc1cccc(/C=c2\sc3nc(-c4ccco4)nn3c2=O)c1	-	61	54	-	-	-	43	.	63
Cc1c(NC(=O)/C(C#N)=C/c2c(N3CCCCC3)nc3ccccn3c2=O)c(=O)n(-c2ccccc2)n1C	-	-	-	-	-	-	.	.	.
CCOC(=O)C(=Cc1ccc(-n2cncn2)cc1)C(=O)OCC	-	52	62	?	67	-	52	47	71
CC(Oc1ccc(Cl)cc1Cl)C(=O)NC1=NN(c2ccccc2)C(=O)C1 (stereo unspecified)	93.9	61.3	52.2	.	-	-	33.4	.	-
CCCCNC(=S)NC(=O)c1ccc([N+](=O)[O-])cc1	-	53	52	.	-	-	-	.	53
